According to PubChem BioAssay (EPA / NIEHS):
Values joined by “and” are separate entries in the source; they are usually repeats but may differ in a detail not shown here. Equal values may be shown once. Results filed as inconclusive are left out. Where a structure was tested more than once in an assay, its records may differ in their call. Active and inactive are the calls of the source. The calls were made as follows, unless noted: active = hit-call score of the fitted dose curve at least 0.9, where 1 is the maximum; inconclusive = response in the unintended direction; inactive = score below 0.9.

Columns and labels:
[1] = read-out: alkyl and aryl transferase (GSTA2), GSTA2 (gene 2939); test: CLD_GSTA2_6hr: CellzDirect (CLD) Gene Expression Assay for alkyl and aryl transferase (GSTA2) at 6 hours (AID 2283666)
How it was run: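 Primary human hepatocytes from two donor preparations were dosed daily with fresh compound at multiple concentrations, 0.2% DMSO vehicle. GSTA2 mRNA was measured at 6 hours by qNPA chemiluminescence; induction fitted relative to DMSO, with cytotoxicity flagged morphologically.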

[2] = Tanguay_ZF_120hpf_TR_legacy: (Legacy) Oregon State University Tanguay Lab 120 Hour Post-fertilization zebrafish Assay for Touch Response (AID 2283667)
How it was run: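 Tropical 5D wild-type zebrafish embryos statically exposed to 120 hpf at 28°C, sealed and dark-covered, 0.64% DMSO final; touch response scored as present/absent by brightfield microscopy at 120 hpf. Trimethyltin chloride 5 uM positive control; dead embryos not scored.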

[3] = read-out: organic anion transporter (SLCO1B1), SLCO1B1 (gene 10599); test: CLD_SLCO1B1_6hr: CellzDirect (CLD) Gene Expression Assay for organic anion transporter (SLCO1B1) at 6 hours (AID 2283668);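 also: active means mRNA induction above DMSO baseline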
How it was run: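 Primary human hepatocytes dosed daily with test chemicals (multiple concentrations) in 0.2% DMSO vehicle; harvested at 6 h. SLCO1B1 mRNA quantified by qNPA chemiluminescence, fitted as gain-of-signal versus DMSO; cytotoxicity from phase-contrast morphology flagged alongside.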

[4] = read-out: sulfotransferase (SULT2A), SULT2A1 (gene 6822); test: CLD_SULT2A_6hr: CellzDirect (CLD) Gene Expression Assay for sulfotransferase (SULT2A) at 6 hours (AID 2283669);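 also: hits raise transcript level above the DMSO vehicle baseline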
How it was run: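 Primary human hepatocytes from two donor preparations were dosed daily with chemicals or 0.2% DMSO and harvested at 6 h. Transcript induction read by qNPA chemiluminescence, fitted for gain of signal relative to DMSO; morphology-based cytotoxicity annotated.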

[5] = CLD_ACTIN_6hr: CellzDirect (CLD) Gene Expression Assay for Baseline Control (Actin) at 6 hours (AID 2283676);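 also: active means increased actin mRNA relative to DMSO vehicle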
How it was run: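 Primary human hepatocytes dosed with fresh chemical solutions (vehicle 0.2% DMSO), harvested at 6 h. Actin mRNA quantified by quantitative nuclease protection assay with chemiluminescent read-out, as background control relative to DMSO.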

[6] = read-out: Glyceraldehyde-3-phosphate dehydrogenase (Homo sapiens) (UniProt P04406); test: CLD_GAPDH_6hr: CellzDirect (CLD) Gene Expression Assay for Baseline Control (Glyceraldehyde 3-phosphate dehydrogenase) at 6 hours (AID 2283681);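 also: active means increased signal relative to DMSO vehicle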
How it was run: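 Primary human hepatocytes from two donor preparations, dosed at multiple concentrations with 0.2% DMSO vehicle; GAPDH mRNA measured 6 h after dosing by chemiluminescent quantitative nuclease protection assay (qNPA) on denatured lysates. Serves as background control; cytotoxicity annotated by morphology.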

[7] = read-out: HMG-CoA synthase (HMGCS2), HMGCS2 (gene 3158); test: CLD_HMGCS2_6hr: CellzDirect (CLD) Gene Expression Assay for HMG-CoA synthase (HMGCS2) at 6 hours (AID 2283682);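 also: actives raise HMGCS2 transcript above the 0.2% DMSO vehicle baseline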
How it was run: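 Primary human hepatocytes dosed daily with fresh chemical, 0.2% DMSO vehicle; HMGCS2 mRNA measured at 6 h by qNPA chemiluminescence. Gain of signal fitted against DMSO; cytotoxicity flagged from phase-contrast morphology.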

[8] = read-out: Broad substrate specificity ATP-binding cassette transporter ABCG2 (Homo sapiens) (UniProt Q9UNQ0); test: CLD_ABCG2_24hr: CellzDirect (CLD) Gene Expression Assay for ABC Transporter (ABCG2) at 24 hours (AID 2283685)
How it was run: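 Primary human hepatocytes were dosed daily with ToxCast chemicals at multiple concentrations (vehicle 0.2% DMSO). ABCG2 mRNA was measured at 24 h by qNPA chemiluminescence; induction was scored as gain of signal versus DMSO.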

[9] = read-out: Cytochrome P450 2C19 (Homo sapiens) (UniProt P33261); test: CLD_CYP2C19_24hr: CellzDirect (CLD) Gene Expression Assay for xenobiotic metabolism (CYP2C19) at 24 hours (AID 2283687);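 also: activity means mRNA induction above DMSO vehicle baseline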
How it was run: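 Primary human hepatocytes (two donor preparations) dosed daily with fresh test chemical in 0.2% DMSO vehicle; CYP2C19 mRNA induction measured at 24 h by quantitative nuclease protection assay with chemiluminescence, fitted for gain of signal versus DMSO.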

[10] = CCTE_Simmons_CellTiterGLO_HEK293T: Viability Assessment in CCTE's Assays for Thyroperoxidase (TPO) Inhibition, Simmons Lab (AID 2283665);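 as to AC50: cells exposed to compound for 24 h before readout; actives reduce ATP signal below DMSO vehicle meaning cytotoxicity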
How it was run: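 HEK293T cells in DMEM with 1% FBS were dosed with 8 concentrations (5 nM–87.5 uM final, 0.5% DMSO) for 24 hr at 37C; ATP content was read by CellTiter-Glo luminescence, loss-of-signal versus DMSO, three biological replicates.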

[11] = read-out: glucuronosyltransferase (UGT1A1), UGT1A1 (gene 54658); test: CLD_UGT1A1_6hr: CellzDirect (CLD) Gene Expression Assay for glucuronosyltransferase (UGT1A1) at 6 hours (AID 2283672)
How it was run: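 Primary human hepatocytes from two donor preparations, dosed with fresh solutions in 0.2% DMSO, harvested at 6 h. UGT1A1 mRNA measured by qNPA chemiluminescence; induction fitted upward versus DMSO.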

[12] = read-out: xenobiotic metabolism (CYP1A1), CYP1A1 (gene 1543); test: CLD_CYP1A1_24hr: CellzDirect (CLD) Gene Expression Assay for xenobiotic metabolism (CYP1A1) at 24 hours (AID 2283673);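 also: CYP1A1 mRNA level by quantitative nuclease protection with chemiluminescence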
How it was run: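 Primary human hepatocytes dosed daily with fresh solutions in 0.2% DMSO vehicle. mRNA measured at 24 h by quantitative nuclease protection assay with chemiluminescence; gain-of-signal fit versus DMSO, with morphology-based cytotoxicity flags.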

[13] = read-out: Cytochrome P450 2B6 (Homo sapiens) (UniProt P20813); test: CLD_CYP2B6_6hr: CellzDirect (CLD) Gene Expression Assay for xenobiotic metabolism (CYP2B6) at 6 hours (AID 2283677);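 also: actives raise CYP2B6 transcript above DMSO baseline so AC50 marks an inducer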
How it was run: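 Primary human hepatocytes dosed with chemicals at multiple concentrations, vehicle 0.2% DMSO; CYP2B6 mRNA induction measured 6 h after dosing by quantitative nuclease protection assay with chemiluminescence, gain of signal fitted relative to DMSO.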

[14] = CCTE_Padilla_ZF_144hpf_TERATOSCORE: (Legacy) CCTE's 144 Hour Post-fertilization zebrafish Assay Teratoscore, Padilla Lab (AID 2283679; active = hit-call score of the fitted dose curve at least 0.9, where 1 is the maximum; inactive = score below 0.9;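 as to AC50: zebrafish embryos with chorions exposed by immersion from 6-8 hpf to 5 dpf with daily renewal; teratogenicity score from eye scoring of death hatching and malformations at 144 hpf; higher score means more developmental defects relative to DMSO baseline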)
How it was run: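 Larvae scored by eye at 144 hpf for death, hatching and malformations after a day in clean Hanks'. Before that, daily-renewed exposure at 80 uM (0.4% DMSO, 26C) from roughly 6-8 hpf through 5 dpf, 4 embryos per chemical.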

[15] = read-out: Cytochrome P450 3A4 (Homo sapiens) (UniProt P08684); test: CLD_CYP3A4_6hr: CellzDirect (CLD) Gene Expression Assay for xenobiotic metabolism (CYP3A4) at 6 hours (AID 2283680)
How it was run: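 Primary human hepatocytes (two donor preparations) dosed; CYP3A4 mRNA harvested at 6 h and quantified by qNPA chemiluminescence. Gain of signal fitted against 0.2% DMSO vehicle; cytotoxicity flagged by phase-contrast morphology.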

[16] = read-out: Cytochrome P450 2C9 (Homo sapiens) (UniProt P11712); test: CLD_CYP2C9_24hr: CellzDirect (CLD) Gene Expression Assay for xenobiotic metabolism (CYP2C9) at 24 hours (AID 2283688)
How it was run: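 Primary human hepatocytes from two donor preparations, dosed daily for two days at multiple concentrations; vehicle 0.2% DMSO. CYP2C9 mRNA induction at 24 h measured by qNPA chemiluminescence relative to DMSO; cytotoxicity annotated from morphology.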

[17] = read-out: Cytochrome P450 2B6 (Homo sapiens) (UniProt P20813); test: CLD_CYP2B6_24hr: CellzDirect (CLD) Gene Expression Assay for xenobiotic metabolism (CYP2B6) at 24 hours (AID 2283686)
How it was run: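 Primary human hepatocytes dosed daily for two days with fresh solutions, harvested at 24 hours; mRNA induction quantified by qNPA chemiluminescence, gain of signal vs 0.2% DMSO vehicle. Cytotoxicity annotated from phase-contrast morphology.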

[18] = read-out: xenobiotic metabolism (CYP1A2), CYP1A2 (gene 1544); test: CLD_CYP1A2_24hr: CellzDirect (CLD) Gene Expression Assay for xenobiotic metabolism (CYP1A2) at 24 hours (AID 2283683)
How it was run: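 Primary human hepatocytes from two donor preparations dosed daily with multiple concentrations of chemical, 0.2% DMSO vehicle. CYP1A2 mRNA at 24 h quantified by qNPA chemiluminescence; gain of signal analyzed relative to DMSO. Cytotoxicity flagged by phase-contrast morphology.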

Measured: AC50

Sequence of Glyceraldehyde-3-phosphate dehydrogenase (Homo sapiens) (P04406 whole entry, looked up): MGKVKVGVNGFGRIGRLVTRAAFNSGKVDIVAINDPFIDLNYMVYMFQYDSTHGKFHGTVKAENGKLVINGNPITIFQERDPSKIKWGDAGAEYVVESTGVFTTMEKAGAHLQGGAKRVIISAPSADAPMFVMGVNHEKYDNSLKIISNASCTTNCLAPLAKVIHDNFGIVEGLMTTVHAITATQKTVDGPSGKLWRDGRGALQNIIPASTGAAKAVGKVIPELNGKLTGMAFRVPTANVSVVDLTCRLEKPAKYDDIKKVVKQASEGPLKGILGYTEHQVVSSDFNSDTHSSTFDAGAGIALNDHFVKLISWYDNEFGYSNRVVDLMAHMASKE
Sequence of Cytochrome P450 3A4 (Homo sapiens) (P08684 whole entry, looked up): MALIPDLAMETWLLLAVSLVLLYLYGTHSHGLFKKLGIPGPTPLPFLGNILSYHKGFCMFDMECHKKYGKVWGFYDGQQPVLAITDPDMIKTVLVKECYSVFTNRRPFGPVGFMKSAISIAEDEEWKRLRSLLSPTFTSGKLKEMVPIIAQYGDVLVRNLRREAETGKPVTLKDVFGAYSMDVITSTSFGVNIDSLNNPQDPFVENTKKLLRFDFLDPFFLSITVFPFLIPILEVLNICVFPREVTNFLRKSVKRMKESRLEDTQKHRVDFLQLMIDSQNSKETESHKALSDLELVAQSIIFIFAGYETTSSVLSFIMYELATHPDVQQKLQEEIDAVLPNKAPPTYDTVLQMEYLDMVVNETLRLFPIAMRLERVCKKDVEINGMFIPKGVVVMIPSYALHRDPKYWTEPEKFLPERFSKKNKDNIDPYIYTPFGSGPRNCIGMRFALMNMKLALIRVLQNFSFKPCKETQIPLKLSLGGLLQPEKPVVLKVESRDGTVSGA
Sequence of Cytochrome P450 2C19 (Homo sapiens) (P33261 whole entry, looked up): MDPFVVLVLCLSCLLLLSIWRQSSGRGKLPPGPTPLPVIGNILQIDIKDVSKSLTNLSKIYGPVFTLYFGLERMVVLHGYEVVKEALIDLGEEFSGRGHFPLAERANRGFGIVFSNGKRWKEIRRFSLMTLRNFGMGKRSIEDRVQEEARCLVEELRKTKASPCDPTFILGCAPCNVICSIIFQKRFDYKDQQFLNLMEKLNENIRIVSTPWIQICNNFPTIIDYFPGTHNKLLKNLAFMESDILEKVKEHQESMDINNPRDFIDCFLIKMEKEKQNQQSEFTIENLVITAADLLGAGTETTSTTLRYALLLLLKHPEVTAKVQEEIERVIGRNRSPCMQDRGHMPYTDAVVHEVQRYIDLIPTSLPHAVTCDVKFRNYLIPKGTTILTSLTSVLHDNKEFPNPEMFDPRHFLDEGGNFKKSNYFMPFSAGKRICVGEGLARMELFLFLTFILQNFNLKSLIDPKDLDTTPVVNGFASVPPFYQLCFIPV
Sequence of Broad substrate specificity ATP-binding cassette transporter ABCG2 (Homo sapiens) (Q9UNQ0 whole entry, looked up): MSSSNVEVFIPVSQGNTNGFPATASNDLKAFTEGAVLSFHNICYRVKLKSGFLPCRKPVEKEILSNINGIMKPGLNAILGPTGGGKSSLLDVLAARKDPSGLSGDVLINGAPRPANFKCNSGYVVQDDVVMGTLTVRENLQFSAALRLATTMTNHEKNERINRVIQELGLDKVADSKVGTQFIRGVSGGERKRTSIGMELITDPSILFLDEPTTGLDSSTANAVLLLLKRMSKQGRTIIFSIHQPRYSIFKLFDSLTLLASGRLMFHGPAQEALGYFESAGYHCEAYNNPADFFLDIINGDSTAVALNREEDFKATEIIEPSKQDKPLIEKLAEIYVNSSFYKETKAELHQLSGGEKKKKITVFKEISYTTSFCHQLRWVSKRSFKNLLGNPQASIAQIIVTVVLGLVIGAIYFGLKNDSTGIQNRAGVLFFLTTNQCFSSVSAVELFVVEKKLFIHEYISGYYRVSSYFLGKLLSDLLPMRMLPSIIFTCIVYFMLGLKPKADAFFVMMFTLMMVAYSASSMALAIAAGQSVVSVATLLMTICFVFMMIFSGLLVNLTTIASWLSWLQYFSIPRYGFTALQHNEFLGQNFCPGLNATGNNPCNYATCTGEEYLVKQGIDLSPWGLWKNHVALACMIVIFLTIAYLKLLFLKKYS

CC(C)(C)c1ccc(CSc2cnn(C(C)(C)C)c(=O)c2Cl)cc1
inactive: [1] | [2] | [3] | [4] | [5] | [6] | [7] | [8] | [9]

COP(=S)(OC)Oc1nc(Cl)c(Cl)cc1Cl
active: [10] 85.6 µM | [2] 97.7 µM | [12] 3.97 µM | [13] 6.24 µM | [14] 34.7 µM
not listed: [1] | [7] | [17] | [18]
inactive: all other assays above

CCCCNC(=O)OCC#CI
active: [13] 0.838 µM | [14] 0.664 µM | [15] 1.89 µM
inactive: [1] | [2] | [3] | [4] | [11] | [13] | [6] | [8] | [17] | [9] | [16]

CCOc1cc(Oc2ccc(C(F)(F)F)cc2Cl)ccc1[N+](=O)[O-]
inactive: [1] | [2] | [3] | [4] | [11] | [6] | [7]
active: [12] 4.84 µM | [13] 2.75 µM | [14] 13 µM | [15] 5.4 µM

CCCCNC(=O)n1c(NC(=O)OC)nc2ccccc21
inactive: [10] | [1] | [3] | [11] | [5] | [6] | [8] | [9]
active: [2] 19.2 µM | [13] 4.17 µM | [14] 1.29 µM | [18] 4.66 µM

CCCC1COC(Cn2cncn2)(c2ccc(Cl)cc2Cl)O1 (centres undefined)
inactive: [4] | [11] | [5] | [15] | [7] | [8]
active: [10] 79.7 µM | [2] 9.51 µM | [13] 0.759 µM | [14] 26.5 µM

CCNc1nc(Cl)nc(NC(C)C)n1
active: [12] 4.27 µM | [13] 2.99 µM | [15] 20 µM
not listed: [5] | [8] | [10] | [16] | [17] | [18]
inactive: all other assays above

Cc1c(F)c(F)c(COC(=O)C2C(/C=C(\Cl)C(F)(F)F)C2(C)C)c(F)c1F (centres undefined)
active: [2] 3.23 µM | [13] 20 µM | [14] 0.00676 µM
not listed: [7] | [9] | [10] | [16] | [17] | [18]
inactive: all other assays above

CCc1nn(C)c(C(=O)NCc2ccc(C(C)(C)C)cc2)c1Cl
active: [4] 2.8 µM | [14] 0.164 µM
inactive: [1] | [2] | [3] | [11] | [5] | [13] | [15] | [7] | [8]

C=CCC1=C(C)C(OC(=O)C2C(C=C(C)C)C2(C)C)CC1=O (centres undefined)
active: [10] 54.1 µM | [13] 2.82 µM | [14] 1.54 µM and 8.75 µM
not listed: [6] | [9] | [12] | [16] | [17] | [18]
inactive: all other assays above

COc1nc(NC(C)C)nc(NC(C)C)n1
active: [13] 4.18 µM
not listed: [7] | [10] | [12] | [17] | [18]
inactive: all other assays above

C=CCC1=C(C)[C@@H](OC(=O)[C@@H]2[C@@H](C=C(C)C)C2(C)C)CC1=O
inactive: [1] | [2] | [3] | [11] | [6] | [7] | [8] | [16]
active: [10] 42.5 µM | [4] 20 µM | [13] 5.86 µM | [14] 3.51 µM

O=C(Nc1ccccc1)Nc1ccnc(Cl)c1
active: [10] 53.8 µM | [13] 20 µM | [14] 66 µM
inactive: [1] | [2] | [11] | [5] | [6] | [7]

Oc1ccccc1-c1ccccc1
active: [10] 97.1 µM | [14] 53.4 µM
inactive: [1] | [2] | [3] | [11] | [13] | [6] | [8] | [9] | [16]

CCOP(=S)(OCC)SCn1c(=O)oc2cc(Cl)ccc21
inactive: [1] | [2] | [4] | [11] | [7] | [8]
active: [10] 67.4 µM | [13] 1.61 µM | [14] 13.5 µM

CON(C)C(=O)Nc1ccc(Cl)c(Cl)c1
active: [12] 1.82 µM | [13] 1.83 µM | [14] 60.1 µM
inactive: [10] | [2] | [4] | [11] | [15]

CN(C)C(=S)SSC(=S)N(C)C
active: [10] 40.2 µM | [2] 3.26 µM | [14] 0.0128 µM
inactive: [1] | [3] | [5] | [6] | [7] | [8]

N#Cc1cc(Br)c(O)c(Br)c1
active: [14] 15.3 µM | [18] 33.4 µM
inactive: [1] | [2] | [3] | [4] | [11] | [5] | [13] | [6] | [7]
